Test system: PXR:RXRa (NR concentration 270 nM, RXRa partner concentration 90 nM)
Assay: PBM binding z-score (relative to random genomic background probes); higher = stronger binding; sequences stand for … in GC…GCGATTGACAGCGTAGAATGAAGG
Outline: (§1)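 Binding z-scores were set against random background probes. The data came from custom Agilent 4×180K protein-binding microarrays carrying double-stranded probes with 34-nt variable regions, incubated 1 h with ligand-free nuclear receptor dimers. Partner-specific antibodies detected binding, and scanned fluorescence was regression-normalized.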

Sequence	PBM binding z-score
CAAACTAGGGCAAAGGTCAAAGTCGAGCCAACCA	5.98
CGAACTAGGTCATTGACGGGACAGTGAATAGTAA	1.15
TCTTGTAGATCAACAGGCGGTTAAGAAAGATCGA	0.038
ACTATTAGGTGACTTAGGGCAACCGATACGACGC	0.146
TCTGCTACGTCAGTTGGTCAGCTAACGAGCTGCC	-0.876
CTCGAAAGGTCGTGCTCAAGTGAGTATACCAAAC	3.15
TAGCCTAGGTCATTCAGGGGCCAGGATAGAAAGC	2.26
CCTCGGAGGACAACAGGAGGTGAGAGCTGCCAGA	-0.513
ACAGACAGGTGAGTGAAGGTAATTCAGCTGGACG	-0.2
CTACCAAGGTGAACAAGCTCGTTGATTACTATTC	-0.0454
TAGCCTAGGTAATGCGGGCCAGTATAGTGTCGGC	-0.858
CCTCGGAGGACAAAAGGAGGTCAGAGCTGCCAGA	2.15
GCTTGTAGAGCAAGGTTAAGAAAGACTAAGCTAA	0.206
TCATATAGGTAAAAGGAGAAAGTCGGTGTGGTAA	0.415
TCTAGCAGGCCAGAGGTTCACTCAAGAGGTACGG	0.274
TCGAGTAGGTTCGGGGCATTCAGAATGGCGTCGA	-0.101
TCTATTAGTTGATTAGGGCAACCTAAACAGCGGA	0.712
ATACCAAAGTGATCGTGAGGTCGTTGATACTAAC	1.86

Test system: PXR homodimer (NR concentration 270 nM)
Assay: as above
Outline: as §1

Sequence	PBM binding z-score
TCAGACAGGTGAAGCTAACTCAGGTACGCAGTCG	0.111
TAGCCTTGGTCATGCGGGCCAGTATAGTGTCGGC	-1.18
GTACCAAGGTGAATAGGTCGTTAATGAGTAGGCG	0.393
GCTTGTAGATCAACGTTAAGAAAGACTAAGCTAA	-0.226
TCTTGTAGATCAAAGGGTAAGAAAGCCGAAGCCT	-0.478
GCTGATAGGTCAACTGATGGTCAGCTAAAGCTCG	-0.565
CATACAGGGTCAGCTAGGGCAGAGTAGGGACGGC	0.343
AGTCAAAGTTCAGGACGATGTAACGTAAAGCACG	1.24
TCTAGTTGGTCACGGTGGTCACACACGACGGGTA	-0.191
CCGACTGGGGCAAGGTTGCCATAACGCACAGCCA	-0.379
CCTAGCGGGCCAGGGTCACTCAAGCATTTCGCTT	-0.612
AGAATGAGGTTGTACGTAGATCAGGGAAGAAAGT	0.629
AGAATGAGGTTATACGTACATCAGGGAAGAAAGT	0.643
TGGAGTAGGTTAGGGGCATTCAGAATGGCGTCGA	1.43
CCTACTGGGCCATTCAGAGGCCATTGATCATATG	-0.0574
ATATGTAGGTTACGGGTCATTCAGGTTGGTTCGC	1.67
TCGAGTAGGTTAGGGGTATTCAGAATGGCGTCGA	0.362
CCTAGTTCGTCAAGGTCACACACGCTATAGGTAC	10.4
TCTTTTAGTTGATTAGGGCAACCGAAACAGCGGA	0.929
GCTAGCAGGGCATTTGGGTCACTCAATGACGGGC	0.171

Sequence	PBM binding z-score
TGAATGAGGTTATAAGATCGGGGAACGTTGCAAA	-0.242
CGTCCCAGGTCAGAGAGGTCAGTGAATGCCGAGT	10.2
CAAACTAGGGCAAAGGTCAAAGTCGAGCCAACCA	1.29
CGAACTAGGTCATTGACGGGACAGTGAATAGTAA	0.012
TCTTGTAGATCAACAGGCGGTTAAGAAAGATCGA	-0.259
ACTATTAGGTGACTTAGGGCAACCGATACGACGC	0.0513
TCTGCTACGTCAGTTGGTCAGCTAACGAGCTGCC	-1.18
CTCGAAAGGTCGTGCTCAAGTGAGTATACCAAAC	0.371
TAGCCTAGGTCATTCAGGGGCCAGGATAGAAAGC	-0.068
CCTCGGAGGACAACAGGAGGTGAGAGCTGCCAGA	-0.0477
ACAGACAGGTGAGTGAAGGTAATTCAGCTGGACG	-0.191
CTACCAAGGTGAACAAGCTCGTTGATTACTATTC	-0.0254
TAGCCTAGGTAATGCGGGCCAGTATAGTGTCGGC	-1.13
CCTCGGAGGACAAAAGGAGGTCAGAGCTGCCAGA	0.144
GCTTGTAGAGCAAGGTTAAGAAAGACTAAGCTAA	-0.546
TCATATAGGTAAAAGGAGAAAGTCGGTGTGGTAA	0.686
TCTAGCAGGCCAGAGGTTCACTCAAGAGGTACGG	-0.691
TCGAGTAGGTTCGGGGCATTCAGAATGGCGTCGA	-0.4
TCTATTAGTTGATTAGGGCAACCTAAACAGCGGA	-0.0681
ATACCAAAGTGATCGTGAGGTCGTTGATACTAAC	1.59

— the supplement of paper PMC6555819
